# Test results as given in paper PMC5540273 (PLoS ONE, 2017).
# Key:
# Conditions in all cases: concentration: 1 μM, replicates: in singlicate; n = 1
# BMX = system: BMX
# BRAF = system: BRAF
# BRK = system: T1, BRK
# T1 construct: gene PTK6
# BRSK1 = system: BRSK1
# BRSK2 = system: BRSK2
# BTK = system: BTK
# BUB1 = system: BUB1
# CAMK1B = system: CAMK1B
# CAMK1D = system: CAMK1D
# CAMK1G = system: CAMK1G
# 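Also: KINOMEscan kinase panel screen.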
Structure (SMILES),%Inh (BMX),%Inh (BRAF),%Inh (BRK),%Inh (BRSK1),%Inh (BRSK2),%Inh (BTK),%Inh (BUB1),%Inh (CAMK1B),%Inh (CAMK1D),%Inh (CAMK1G)
COC(=O)Nc1nc2ccc(Oc3ccc(CC(=O)Nc4cc(C(F)(F)F)ccc4F)cc3)cc2[nH]1 [GW680903],16%,45%,20%,1%,0%,0%,63%,30%,0%,0%
COc1cc(Nc2nccc(N3CCC(NS(=O)(=O)c4ccc(NC(C)=O)cc4)CC3)n2)cc(OC)c1OC [GSK1379825],32%,14%,40%,0%,1%,0%,48%,35%,15%,5%
Cl.N#CCc1ccc(Nc2nccc(Nc3ccc(Oc4ccccc4)cc3)n2)cc1 [GW639905],34%,0%,60%,0%,0%,0%,0%,31%,0%,0%
CC(C)(C)c1ccc(C(=O)Nc2cn3cc(-n4ccnc4)ccc3n2)cc1,0%,19%,15%,31%,0%,0%,7%,0%,6%,7%
Cc1ccc(NC(=O)c2ccnc(N3CCCCC3)c2)cc1-c1ccc(C(=O)NCC2CC2)cc1 [GW775610],0%,77%,12%,9%,6%,0%,0%,24%,0%,0%
Cc1ccc(NC(=O)c2ccc(Cl)c(Cl)c2)cc1-c1ccc(C(=O)Nc2ccncc2)cc1 [GSK1398460],6%,34%,10%,7%,10%,0%,6%,28%,24%,0%
CN(C)CCNS(=O)(=O)c1ccc(-c2ccnc3[nH]ccc23)cc1 [GSK977620],9%,0%,16%,19%,0%,0%,29%,0%,66%,8%
Cc1cc(-c2ccnc(Nc3cccc(C#N)c3)n2)cc(C)c1O [GSK1440913],25%,4%,25%,2%,0%,14%,52%,24%,8%,22%
CN(C)c1ncnc2nc[nH]c12 [SKF-31736],0%,9%,0%,0%,0%,0%,40%,0%,0%,8%
